Measurements reported in PubChem BioAssay AID1671463 (Sanford-Burnham Center for Chemical Genomics, 2021).
In all, about 370,000 compounds went through this assay and about 520 (0.14%) were called active. Cut-off read from the data, not from the text of the source: active = activation above about 40%; inactive = the rest. The sample as a whole holds a higher share of actives than the screen did.

target: Atrial natriuretic peptide receptor 1 (Homo sapiens) (UniProt P16066); test: GC-A stimulated cGMP production enhancers – HEK293 GC-A cells, cGMP TR-FRET, EC30 ANP, primary screen (AID 1671463); settings: at 10 µM, hits give high values, 0% at EC30 ANP, 100% saturating ANP
Sequence (P16066 whole entry, looked up): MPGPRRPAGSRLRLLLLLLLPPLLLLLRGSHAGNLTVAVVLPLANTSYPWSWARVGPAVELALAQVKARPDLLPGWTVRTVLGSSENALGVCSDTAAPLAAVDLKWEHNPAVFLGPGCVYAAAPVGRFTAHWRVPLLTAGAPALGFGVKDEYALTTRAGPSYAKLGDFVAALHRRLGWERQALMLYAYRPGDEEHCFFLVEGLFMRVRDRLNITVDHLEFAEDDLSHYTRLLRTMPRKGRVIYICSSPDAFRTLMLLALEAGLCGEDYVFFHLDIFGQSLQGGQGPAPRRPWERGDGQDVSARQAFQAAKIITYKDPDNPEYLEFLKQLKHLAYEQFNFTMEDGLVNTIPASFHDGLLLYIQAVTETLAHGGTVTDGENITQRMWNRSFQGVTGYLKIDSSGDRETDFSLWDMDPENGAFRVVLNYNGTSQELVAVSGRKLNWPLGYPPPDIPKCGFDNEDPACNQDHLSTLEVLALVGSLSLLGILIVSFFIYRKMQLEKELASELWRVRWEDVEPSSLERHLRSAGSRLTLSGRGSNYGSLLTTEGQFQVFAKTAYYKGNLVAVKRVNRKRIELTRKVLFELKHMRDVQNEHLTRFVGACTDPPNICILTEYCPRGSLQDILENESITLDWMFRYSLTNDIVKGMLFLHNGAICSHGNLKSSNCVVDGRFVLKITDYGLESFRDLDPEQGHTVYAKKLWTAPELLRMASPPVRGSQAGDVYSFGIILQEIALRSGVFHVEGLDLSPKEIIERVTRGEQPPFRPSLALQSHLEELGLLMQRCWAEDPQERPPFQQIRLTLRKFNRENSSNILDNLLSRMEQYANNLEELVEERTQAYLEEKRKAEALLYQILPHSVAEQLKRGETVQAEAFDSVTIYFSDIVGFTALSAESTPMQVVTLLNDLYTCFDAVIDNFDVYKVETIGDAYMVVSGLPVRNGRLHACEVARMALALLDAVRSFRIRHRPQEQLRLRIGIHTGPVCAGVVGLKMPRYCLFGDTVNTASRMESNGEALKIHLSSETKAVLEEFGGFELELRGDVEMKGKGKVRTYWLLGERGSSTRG

SMILES	activation
Cc1cc(C)nc(NC(=O)Nc2ccccc2C(F)(F)F)n1	9.79% (inactive)
CCc1ccc(Oc2coc3cc(OC(=O)c4cc5ccccc5oc4=O)ccc3c2=O)cc1	-3.3% (inactive)
CC1CCN(CCCNC(=O)CN2C(=O)CSc3ccc(S(=O)(=O)N4CCCCC4)cc32)CC1	3.44% (inactive)
CC1(c2ccc3ccccc3c2)NC(=O)N(CC(N)=O)C1=O (stereo unspecified)	3.94% (inactive)
CS(=O)(=O)c1cccc(-c2ccc3nncn3c2)c1	4.9% (inactive)
Nc1c(N(CCO)C(=O)C2CCCCC2)c(=O)[nH]c(=O)n1Cc1ccccc1	-4.4% (inactive)
CCCCS(=O)c1snnc1C (stereo unspecified)	1.27% (inactive)
Cc1nc(CNc2ncnc3ccc(-c4ccc5c(c4)OCO5)cc23)cs1	5.54% (inactive)
COc1cc(/C=C2/C(=O)ON=C2C)ccc1OCc1cccc(F)c1	52.6% (active)
COc1cc2c(cc1OC)/C(=C/C(=O)c1ccc(NC(C)=O)cc1)NCC2	6.02% (inactive)
CCN(CC(=O)Nc1cc(Cl)ccc1C)C(=O)CSCc1ccc(C)cc1	-0.6% (inactive)
Cc1noc(C)c1COc1cccc(C(=O)Nc2cccnc2)c1	-4.16% (inactive)
O=C(O)C1CCCN1S(=O)(=O)c1ccc(Br)cc1 (stereo unspecified)	3.81% (inactive)
Cc1nn(Cc2ccccc2)c(C)c1C(=O)N1CCN(CC(=O)Nc2ccccc2Cl)CC1	4.37% (inactive)
C#CCCN([C@H](C(=O)OC)C(C)C)S(=O)(=O)c1ccc(F)cc1Br	-5.17% (inactive)
CCNC(=O)N1CCN(S(=O)(=O)c2ccc3c(c2)OCCCO3)CC1	-0.67% (inactive)
CC(=O)NC(c1cccs1)c1cc(Br)c2cccnc2c1O (stereo unspecified)	-1.9% (inactive)
C#CCOc1ccc(/C=C2/C(=O)ON=C2C)cc1OCC	43.3% (active)
CN1CCC(=NNC(=O)CN(c2cccc(Cl)c2)S(C)(=O)=O)CC1	0.89% (inactive)

SMILES	activation
O=C(Oc1ccc2c(c1)CCC2)N1CCOCC1	4.74% (inactive)
O=C(O)CCSc1nnc(-c2ccccc2)n1-c1ccccc1	4.68% (inactive)
COc1ccc(N(CCC#N)S(=O)(=O)c2ccc(Cl)cc2)cc1	-7.67% (inactive)
CCOC(=O)N1CCN(C(=O)CSc2nnc(-c3c[nH]c4ccccc34)n2CCOC)CC1	-1.3% (inactive)
CCC(=O)Nc1ccc(-c2ccc(N3CCCCC3)nn2)cc1	1.98% (inactive)
C/C=C/c1ccc(OCCOc2ccc(C=O)cc2OC)c(OC)c1	3.2% (inactive)
CCOc1ccccc1NC(=O)C1CCC(CNc2c(N3CCOCC3)c(=O)c2=O)CC1 (stereo unspecified)	0.11% (inactive)
CCCC(C(=O)N1CCOCC1)N1C(=O)C2C3C=CC(C3)C2C1=O (stereo unspecified)	2.35% (inactive)
CCOC(=O)c1cccc(NC(=O)C2CCCN(S(=O)(=O)c3cnc[nH]3)C2)c1 (stereo unspecified)	1.55% (inactive)
CCOc1ccc2nc(Cl)c(C3CC(c4ccccc4)=NN3C(=O)c3cccs3)cc2c1 (stereo unspecified)	1.83% (inactive)
Cc1[nH][nH]c(=O)c1C(c1ccc(-c2ccc(Cl)cc2)o1)c1c(C)[nH][nH]c1=O	3.79% (inactive)
Cc1cccc(C(=O)Nc2ccccc2-c2nnn(CC(=O)Nc3ccc4c(c3)OCCO4)n2)c1	-13.7% (inactive)
COc1ccc(C2CC(c3ccccc3)=NN2C(=O)c2ccc(Cl)c([N+](=O)[O-])c2)cc1 (stereo unspecified)	69.5% (active)
CCOC(=O)C(=O)N(Cc1ccccc1)c1ccccc1C(=O)Nc1cc(OC)ccc1OC	-11.8% (inactive)
Cc1nc(-c2ccc(Cl)cc2)sc1C1(C)CC(c2ccccc2F)=NO1 (stereo unspecified)	2.63% (inactive)
CCc1c(-c2ccccc2OC)ncn1CCc1ccccc1OC	-8.39% (inactive)
CC(C)c1cc(C(N)=O)c(NC(=O)c2cccc(COc3ccc(Br)cc3)c2)s1	-1.61% (inactive)
COc1ccc(/C=C/CN2CCN(Cc3ccc(C)cc3)C(CCO)C2)cc1 (stereo unspecified)	0.4% (inactive)
CCCCOc1ccc(N(CC(=O)NCC2CCCO2)C(=O)CCC(=O)Nc2cc(C)ccn2)cc1 (stereo unspecified)	0.77% (inactive)

SMILES	activation
CC(C)CCSc1ncnc2c1oc1nc3c(cc12)COC(C)(C)C3	-1.1% (inactive)
Cc1ccsc1C1C(C#N)=C(N)OC2=C1C(=O)CC(C)(C)C2 (stereo unspecified)	1.86% (inactive)
Cc1ccc(Cl)cc1NC(=O)COC(=O)C1CCCCC1	4.33% (inactive)
CC(=O)c1c(C)[nH]c(=S)c(C#N)c1-c1ccc(F)cc1	5.29% (inactive)
O=C(Nc1ccon1)c1nc[nH]c1C(=O)NCc1ccccc1	-0.12% (inactive)
CCn1c(CSc2nc(C)cc(C)n2)nnc1SCC(N)=O	-2.17% (inactive)
CCCCCn1c(SCCC(C)C)nc2c1c(=O)[nH]c(=O)n2C	1.84% (inactive)
Cc1ccc(S(=O)(=O)N2CCOCC2)cc1NC(=O)CSc1nnc(N)s1	-4.98% (inactive)
CC(C)(CNC(=O)Cc1ccc(Cl)cc1Cl)N1CCOCC1	1.34% (inactive)
O=C(CSc1nc2ccccc2n1Cc1ccccc1)NNC(=S)Nc1ccccc1	0.91% (inactive)
C=CCOc1ccc(/C=C2/C(=O)ON=C2C)cc1OCC	41% (active)
O=[N+]([O-])c1ccc(CN2CC(N3CC=CC3)CS2(=O)=O)cc1 (stereo unspecified)	0.5% (inactive)
Cc1cccc(NC(=O)C2CCCN2S(=O)(=O)c2ccc(F)cc2)c1C (stereo unspecified)	0.56% (inactive)
CN(C)CCn1c2c(c(SCC(=O)NCc3ccccc3)nc1=O)CCC2	3.93% (inactive)
Cc1ccc(Cn2c(=N)c(S(=O)(=O)c3ccc(C)cc3)cc3c(=O)n4ccccc4nc32)cc1	0.3% (inactive)
O=C1CN(C(=O)c2ccccc2F)C(c2ccc(F)cc2)c2cc(F)ccc2N1 (stereo unspecified)	-11% (inactive)
O=C(CN1C2CCC1CC(NC(=O)C1CC1)C2)NCc1ccccc1 (stereo unspecified)	0.13% (inactive)
CCOc1cc(/C=N/O)ccc1OCc1ccccc1F	-0.44% (inactive)
